# Results filed as inconclusive are left out. Entries that show only a call come without a potency. A number with no mark means an inactive call. Calls of active or inactive are those of the source. Calls come from the whole dose curve; as a rule, active = well fitted curve in the direction sought with a large enough effect; inconclusive = small, poorly fitted or top-dose-only effect, or another doubt; inactive = no such curve, though single readings can be large; an effect the other way counts as inactive or inconclusive. Where a SMILES comes first, the peptide text is derived from it.
# What was measured:
# [1] = P-glycoprotein substrates identified in KB-3-1 adenocarcinoma cell line, qHTS therapeutic library screen (AID 1346986); note: nearly all actives have a fitted effect of over 60% in size
# Method in brief: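 72 h cell-killing screen, 500 cells/well, CellTiter-Glo luminescence. Paired lines KB-3-1/KB-8-5-11; P-gp dependence checked by tariquidar co-treatment and HEK-293 MDR-19 versus empty-vector cells.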
# [2] = P-glycoprotein substrates identified in KB-8-5-11 adenocarcinoma cell line, qHTS therapeutic library screen (AID 1346987); note: nearly all actives have a fitted effect of over 65% in size; for activity change, negative = cytotoxicity: series mostly up to about 44 µM
# Method in brief: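 Compounds are pinned in dose-response onto KB-8-5-11 cells (500 cells/well, colchicine-free medium) and left 72 h at 37 degree C. CellTiter-Glo luminescence then yields AC50 values.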
smiles,measurement,setting,value
CCOc1ncc(S(=O)(=O)N2CCN(CC)CC2)cc1-c1nc2c(CC)n(CCOC)nc2c(=O)[nH]1,Potency,[1],inactive
same,Potency,[2],inactive
O=C(/C=C/N1C[C@@H]2C[C@@H]1CN2c1ccccn1)c1ccccc1O,Potency,[1],inactive
same,Potency,[2],inactive
CC(C)C1CCC(CO)=CC1/C=C(\CO)C(=O)OCC1(O)CCC(C(C)C)C2C=C(C(=O)O)COC(=O)C21 (configuration not stated),Potency,[1],inactive
same,Potency,[2],inactive
CC(=O)OC12CC(C)C(O)C1/C=C(/COC1OC(CO)C(O)C(O)C1O)CCC1C(/C=C(\C)C2=O)C1(C)C (configuration not stated),Potency,[1],inactive
same,Potency,[2],inactive
COC(=O)C1=CO[C@@H](O[C@@H]2O[C@H](CO)[C@@H](O)[C@H](O)[C@H]2O)[C@@H]2[C@@H](C)[C@@H](O)C(O)[C@H]12 (some centres not stated),Potency,[1],inactive
same,Potency,[2],inactive
CC1(C)C=Cc2c(ccc3c2N=C2C(C)(C)[C@@H]4C[C@]56CCCN5C(=O)[C@@]4(C[C@]23O)NC6=O)O1,Potency,[1],inactive
same,Potency,[2],inactive
CCC(C)C(=O)O[C@H]1C[C@](C)(O)[C@]23OC(C)(C)[C@H](C[C@H](OC(=O)c4ccccc4)[C@]2(COC(C)=O)[C@H]1OC(=O)C(C)CC)[C@H]3OC(C)=O (some centres not stated),Potency,[1],inactive
same,Potency,[2],inactive
COc1cccc(Cn2ncc3c4sc(S(C)=O)cc4n(C)c3c2=O)c1 (configuration not stated),Potency,[1],inactive
same,Potency,[2],inactive
COC(=O)C1=COC(O[C@@H]2O[C@H](COC(=O)/C=C/c3ccc(O)cc3)[C@@H](O)[C@H](O)[C@H]2O)C2C(CO)=CCC12 (some centres not stated),Potency,[1],inactive
same,Potency,[2],inactive
C[C@@H]1O[C@@H](O[C@H]2[C@H](O)[C@@H](O)[C@H](OC[C@H]3O[C@@H](OC(=O)[C@]45CCC(C)(C)C[C@H]4C4=CCC6[C@@]7(C)C[C@@H](O)[C@H](O)[C@@](C)(CO)C7[C@H](O)C[C@@]6(C)[C@]4(C)CC5)[C@H](O)[C@@H](O)[C@@H]3O)O[C@@H]2CO)[C@H](O)[C@H](O)[C@H]1O (some centres not stated),outcome,[1],inactive [at 9.29 µM]
same,outcome,[2],inactive [at 9.29 µM]
COc1ccc(-c2ccn(CC[C@](C)(C(=O)NO)S(C)(=O)=O)c(=O)c2)c(F)c1,Potency,[1],inactive
same,Potency,[2],inactive
NC1(c2ccc(NC(=O)c3ccnc(-c4cc(C(=O)O)ccn4)c3)cc2)CC1,Potency,[1],inactive
same,Potency,[2],inactive
CCC(C)/C=C(C)/C=C/C1=CC2=C(Cl)C(=O)C(C)(OC(C)=O)C(=O)C2=CN1C(CCC(=O)O)C(=O)O (configuration not stated),Potency,[1],inactive
same,Potency,[2],inactive
C[C@@H]1C[C@H]2OC(=O)[C@@]3(C)CCC[C@](C)(C23)[C@@]1(O)CCC1=CC(=O)OC1O (some centres not stated),Potency,[1],inactive
same,Potency,[2],inactive
CC1(CO)CCCC2(C)C3COC(=O)C3=CC(O)C12 (configuration not stated),Potency,[1],inactive
same,Potency,[2],inactive
C/C(=C\CO)CC/C=C(\C)C(=O)O[C@@H]1O[C@H](CO)[C@@H](O)[C@H](O)[C@H]1O,Potency,[1],inactive
same,Potency,[2],inactive
Nc1ncnc2c1ncn2[C@H]1O[C@@H](C(=O)N2CCN(CC(=O)Nc3cccc4c3CNC4=O)CC2)[C@H](O)[C@@H]1O,Potency,[1],inactive
same,Potency,[2],inactive
COc1cc(C2Oc3c(OC)cc(CCCO)cc3C2CO)ccc1O (configuration not stated),Potency,[1],inactive
same,Potency,[2],inactive
CC1(C)C2CCC1(C)C(OC(=O)C(O)(CC(=O)O)CC(=O)O)C2 (configuration not stated),Potency,[1],inactive
same,Potency,[2],inactive
COc1cc(/C=C/C(=O)O[C@H]2[C@@H]3C=CO[C@@H](O[C@@H]4O[C@H](CO)[C@@H](O)[C@H](O)[C@H]4O)[C@@H]3[C@@]3(CO)O[C@@H]23)ccc1O,Potency,[1],inactive
same,Potency,[2],inactive
C=C(C)[C@@H]1CC[C@]2(CO)CC[C@]3(C)[C@H](CC[C@@H]4[C@@]5(C)CC[C@H](O)C(C)(C)[C@@H]5CC[C@]43C)[C@@H]12,Potency,[1],inactive
same,Potency,[2],inactive
COc1cccc(CN(C(=O)CC(C)(C)C)C2CC(C(=O)N3CCNCC3)N(Cc3ccc4c(c3)OCO4)C2)c1 (configuration not stated),Potency,[1],inactive
same,Potency,[2],inactive
Cc1c(O)cc2c(c1O)COC1(O)CCCOC21 (configuration not stated),Potency,[1],inactive
same,Potency,[2],inactive
COC(=O)[C@]1(Cc2ccc(O)c(CC=C(C)C)c2)OC(=O)C(O)=C1c1ccc(O)cc1,Potency,[1],inactive
same,Potency,[2],inactive
O=C(COCC(=O)N1CCN(C(c2ccccc2)c2ccccc2)CC1)Nc1ccc(Cl)cc1C(=O)O,Potency,[1],inactive
same,Potency,[2],inactive
CC(=O)OC1C(C)C2C(OC3OC(CO)C(O)C(O)C3O)OC=C(C(=O)O)C2C1OC(=O)c1ccccc1 (configuration not stated),Potency,[1],inactive
same,Potency,[2],inactive
C[C@@H]1O[C@@H](O[C@H]2[C@H](Oc3cc(O)c(C(=O)CCc4ccc(O)cc4)c(O)c3)O[C@H](CO)[C@@H](O)[C@@H]2O)[C@H](O)[C@H](O)[C@H]1O,Potency,[1],inactive
same,Potency,[2],inactive
Cn1cc(CCn2cnc(-c3cnn(C)c3)c2-c2ccc(C#N)cc2)cn1,Potency,[1],inactive
same,Potency,[2],inactive
COc1ccc(-n2[nH]c3c(cnc4ccccc43)c2=O)cc1,Potency,[1],inactive
same,Potency,[2],inactive
COc1cccc(OC)c1-c1nc(C(=O)N[C@@H](CC(C)C)C(=O)O)cn1-c1ccnc2cc(Cl)ccc12,Potency,[1],inactive
same,Potency,[2],inactive
CC12CC(O)C(O)C=C1c1cc(O)cc(O)c1C(=O)O2 (configuration not stated),Potency,[1],inactive
same,Potency,[2],inactive
O=C(O)CCc1cc2ccoc2cc1O[C@@H]1O[C@H](CO)[C@@H](O)[C@H](O)[C@H]1O,Potency,[1],inactive
same,Potency,[2],inactive
O=C(O)CC1CCC(c2ccc(NC(=O)c3nnc(Nc4ccc(F)c(F)c4)o3)cc2)CC1 (configuration not stated),Potency,[1],inactive
same,Potency,[2],inactive
C[C@@H]1O[C@@H](O[C@H]2[C@H](O[C@H]3[C@H](O[C@H]4CC[C@@]5(C)C(CC[C@]6(C)C5CC=C5[C@@H]7CC(C)(C)C[C@@H](O)[C@]7(C)CC[C@]56C)C4(C)C)O[C@H](C(=O)O)[C@@H](O)[C@@H]3O)O[C@H](C(=O)O)[C@H](O)[C@@H]2O)[C@H](O)[C@H](O)[C@H]1O (some centres not stated),outcome,[1],inactive [at 9.29 µM]
same,outcome,[2],inactive [at 9.29 µM]
Cc1cn(C[C@H](N)C(=O)O)c(=O)n(Cc2ccsc2C(=O)O)c1=O,Potency,[1],inactive
same,Potency,[2],inactive
C=C1CC[C@@]2(OC1)O[C@H]1CC3[C@@H]4CC=C5C[C@@H](O)C[C@@H](O[C@@H]6OC[C@H](O)[C@H](O)[C@H]6O[C@@H]6O[C@@H](C)[C@H](O)[C@@H](O)[C@H]6O)[C@]5(C)C4CC[C@]3(C)[C@H]1[C@@H]2C (some centres not stated),Potency,[1],inactive
same,Potency,[2],inactive
CC1CC2(O)OC(=O)C3=C2C(CCC3)[C@@]12C[C@@H](c1ccoc1)OC2=O (some centres not stated),Potency,[1],inactive
same,Potency,[2],inactive
COC(=O)c1ccc(OC)cc1O[C@@H]1O[C@H](CO[C@@H]2OC[C@@H](O)[C@H](O)[C@H]2O)[C@@H](O)[C@H](O)[C@H]1O,Potency,[1],inactive
same,Potency,[2],inactive
O=C(O)C(Cc1ccccc1)NC(=O)C1CCCN1 (stereo not drawn) (H-Pro-Phe-OH; configuration not given here),Potency,[1],inactive
same,Potency,[2],inactive
CC(=O)c1ccc(O[C@@H]2OC[C@@H](O)[C@H](O)[C@H]2O[C@]2(CO)O[C@H](CO)[C@@H](O)[C@@H]2O)c(O)c1,Potency,[1],inactive
same,Potency,[2],inactive
C=C[C@@](C)(CCC=C(C)C)O[C@@H]1O[C@H](CO[C@@H]2OC[C@H](O)[C@H](O)[C@H]2O)[C@@H](O)[C@H](O)[C@H]1O,Potency,[1],inactive
same,Potency,[2],inactive
C=C1[C@H](OC(C)=O)[C@H]2[C@@H](OC(=O)c3ccccc3)[C@@H](C)C[C@]2(O)[C@@H](OC(C)=O)[C@H](C)/C=C/C(C)(C)C(=O)[C@H](OC(C)=O)[C@H]1OC(C)=O,Potency,[1],inactive
same,Potency,[2],inactive
CC1(C)[C@@H]2CC=C(CO[C@@H]3O[C@H](CO[C@@H]4OC[C@H](O)[C@H](O)[C@H]4O)[C@@H](O)[C@H](O)[C@H]3O)[C@H]1C2,Potency,[1],inactive
same,Potency,[2],inactive
COC(=O)C1=CO[C@@H](O[C@@H]2O[C@H](CO)[C@@H](O)[C@H](O)[C@H]2O)[C@H]2[C@@H]1[C@H](O)C[C@]2(C)O,Potency,[1],inactive
same,Potency,[2],inactive
C=C(C)[C@@H]1CC[C@]2(C)CC[C@]3(C)C(CCC4[C@@]5(C)CC[C@H](O)C(C)(C)C5CC[C@]43C)C12 (some centres not stated),Potency,[1],inactive
same,Potency,[2],inactive
C=C1CCC2[C@](C)(CCC[C@]2(C)C(=O)O)[C@H]1CC/C(C)=C/C(=O)OC (some centres not stated),Potency,[1],inactive
same,Potency,[2],inactive
CC1(C)C[C@H](O)C[C@@]2(C)[C@H]1[C@H](O)C=C1COC(=O)[C@@]12O,Potency,[1],inactive
same,Potency,[2],inactive
CC1OC(OC2C(OC3C(O[C@H]4CC[C@@]5(C)C(CC[C@]6(C)C5C(=O)CC5=C7CC(C)(C)CC(O)[C@]7(C)CC[C@]56C)C4(C)C)OC(C(=O)O)C(O)C3O)OCC(O)C2O)C(O)C(O)C1O (some centres not stated),outcome,[1],inactive [at 9.29 µM]
same,outcome,[2],inactive [at 9.29 µM]
COC(=O)C1=CO[C@@H](O[C@@H]2O[C@H](CO)[C@@H](O)[C@H](O)[C@H]2O)[C@@H]2[C@@H](CO)[C@@H](O)C(O)[C@H]12 (some centres not stated),Potency,[1],inactive
same,Potency,[2],inactive
C=C1C(=O)OC[C@H]2C(C(=O)O)=CC3CC(C)(C)C[C@@]132 (some centres not stated),Potency,[1],inactive
same,Potency,[2],inactive
CC(C)=CC1C[C@](C)(O)[C@@H]2[C@H]3CCC4[C@@]5(C)CC[C@H](O[C@@H]6OC[C@H](O)[C@H](O[C@@H]7O[C@H](CO[C@@H]8O[C@H](CO)[C@@H](O)[C@H](O)[C@H]8O)[C@@H](O)[C@H](O)[C@H]7O)[C@H]6O[C@@H]6O[C@@H](C)[C@H](O)[C@@H](O)[C@H]6O)C(C)(C)[C@@H]5CC[C@@]4(C)[C@@]34CO[C@@]2(C4)O1 (some centres not stated),outcome,[1],inactive [at 9.29 µM]
same,"activity change, negative = cytotoxicity",[2],9.35% [at 9.29 µM]
N#Cc1cccc(-c2nc(-c3cccnc3)no2)c1,Potency,[1],inactive
same,Potency,[2],inactive
O=C(Cn1c2ccccc2c2nc3n(c(=O)c21)CCS3)N1CCCC1,Potency,[1],inactive
same,Potency,[2],inactive
COC(=O)c1[nH]c(=O)c2ccccc2c1-c1ccc[nH]1,Potency,[1],inactive
same,Potency,[2],inactive
Cc1occc(=O)c1O[C@@H]1O[C@H](CO)[C@@H](O)[C@H](O)[C@H]1O,Potency,[1],inactive
same,Potency,[2],inactive
C[C@@H]1O[C@@H](O[C@@H]2[C@@H](O)[C@H](O[C@H]3[C@H](O[C@H]4CC[C@@]5(C)C(CC[C@]6(C)C5CC=C5[C@@H]7CC(C)(C)CC[C@]7(C(=O)O[C@@H]7O[C@H](CO)[C@@H](O)[C@H](O)[C@H]7O)CC[C@]56C)C4(C)C)O[C@H](C(=O)O)[C@@H](O)[C@@H]3O)OC[C@H]2O)[C@H](O)[C@H](O)[C@H]1O (some centres not stated),outcome,[1],inactive [at 9.29 µM]
same,"activity change, negative = cytotoxicity",[2],6.37% [at 9.29 µM]

# From PubChem BioAssay (NCATS)
